Source: PMC5540273 (PLoS ONE, 2017)

Columns and labels:
Settings in all cases: concentration: 1 μM, replicates: in singlicate; n = 1
[1] = system: T1, RSK4(Kin.Dom.1-N-terminal)
T1 construct: gene RPS6KA6

[2] = system: T2, RSK4(Kin.Dom.2-C-terminal)
T2 construct: gene RPS6KA6

S6K1 = system: S6K1
SBK1 = system: SBK1
SGK2 = system: SGK2
SGK3 = system: SGK3
SGK = system: SGK
SIK2 = system: SIK2
SIK = system: SIK
SLK = system: SLK
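Also: KINOMEscan kinase panel screen.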

| Structure (SMILES) | %Inh [1] [%] | %Inh [2] [%] | %Inh (S6K1) [%] | %Inh (SBK1) [%] | %Inh (SGK2) [%] | %Inh (SGK3) [%] | %Inh (SGK) [%] | %Inh (SIK2) [%] | %Inh (SIK) [%] | %Inh (SLK) [%] |
| --- | --- | --- | --- | --- | --- | --- | --- | --- | --- | --- |
| COC(=O)Nc1nc2ccc(Oc3ccc(CC(=O)Nc4cc(C(F)(F)F)ccc4F)cc3)cc2[nH]1 [GW680903] | 0 | 9 | 9 | 10 | 4 | 0 | 0 | 0 | 0 | 2 |
| Nc1ncc(-c2ccc3nccc(-c4ccncc4)c3c2)cc1S(=O)(=O)N1CCCCC1 [GSK1693850] | 8 | 50 | 7 | 14 | 0 | 17 | 0 | 0 | 0 | 69 |
| Cl.Cl.NCC(NC(=O)c1cc(-c2cccnc2)c(-c2ccnc3[nH]ccc23)s1)c1ccccc1 (centres unmarked) [GSK1323434] | 0 | 31 | 27 | 42 | 51 | 70 | 27 | 0 | 12 | 32 |
| COC(=O)Nc1nc2cc(Oc3ccc(NC(=O)Nc4cccc(SC)c4)cc3)ccc2[nH]1.Cl [GW697999] | 0 | 0 | 9 | 0 | 0 | 8 | 11 | 0 | 0 | 33 |
| CS(=O)(=O)c1cccc(CNc2nc(Nc3ccc4c(c3)CCC(=O)N4)ncc2C(F)(F)F)c1 | 85 | 0 | 16 | 67 | 0 | 2 | 27 | 23 | 0 | 20 |
| CC(C)NCC(Cc1ccccc1)NC(=O)c1cc(Br)c(-c2ccnc3[nH]ccc23)s1.Cl.Cl (centres unmarked) [GSK1383281] | 5 | 20 | 56 | 45 | 0 | 66 | 59 | 0 | 4 | 0 |
| COc1cccc(C2=C(Nc3cccc(O)c3)C(=O)NC2=O)c1 [SB-390771] | 0 | 37 | 11 | 4 | 0 | 16 | 0 | 3 | 0 | 69 |
| Cc1cc(-c2c(-c3ccc(F)cc3)ncn2CCCN2CCOCC2)nc(N)n1 [SB-222517] | 20 | 0 | 11 | 18 | 0 | 3 | 0 | 2 | 0 | 18 |
| COc1cccc(CC(=O)N2CCc3cc(-c4cn(C)c5ncnc(N)c45)ccc32)c1 [GSK2608899] | 0 | 29 | 13 | 20 | 2 | 2 | 0 | 0 | 17 | 65 |
| Cc1ccccc1CC(=O)N1CCc2cc(-c3cn(C)c4ncnc(N)c34)ccc21 [GSK2603346] | 28 | 10 | 19 | 23 | 2 | 0 | 0 | 0 | 0 | 48 |
| COC(=O)Nc1nc2ccc(Oc3ccc(NC(=O)Nc4cc(C(F)(F)F)ccc4F)cc3)cc2[nH]1.Cl [GW654607] | 0 | 16 | 21 | 17 | 8 | 5 | 0 | 0 | 0 | 85 |
| Cc1cccc(Nc2nc(NCCN)ncc2C(N)=O)c1 [GSK1292139] | 21 | 23 | 14 | 72 | 0 | 8 | 9 | 52 | 19 | 32 |
| CSc1ccc(NC2=C(c3ccc(Cl)cc3)C(=O)NC2=O)cc1 [SB-317658] | 5 | 0 | 0 | 29 | 0 | 0 | 0 | 9 | 25 | 8 |
| Fc1cc(Cl)ccc1Nc1ccnc2cc(-c3ccc(CN4CCOCC4)o3)ccc12 [GW560109] | 0 | 90.3 | 26 | 37 | 6 | 0 | 0 | 100 | 97.4 | 32 |
| CN(C)CCOc1ccc(-c2cc(-c3ccc(Cl)c(O)c3)c(-c3ccncc3)[nH]2)cc1.Cl.Cl [SB-684387] | 0 | 25 | 6 | 12 | 10 | 20 | 24 | 27 | 4 | 98 |
| COc1cccc2c(-c3ccncc3)c(-c3ccc(F)cc3)nn12 [GW468513] | 23 | 86 | 3 | 0 | 0 | 9 | 0 | 0 | 0 | 23 |

| Structure (SMILES) | %Inh [1] [%] | %Inh [2] [%] | %Inh (S6K1) [%] | %Inh (SBK1) [%] | %Inh (SGK2) [%] | %Inh (SGK3) [%] | %Inh (SGK) [%] | %Inh (SIK2) [%] | %Inh (SIK) [%] | %Inh (SLK) [%] |
| --- | --- | --- | --- | --- | --- | --- | --- | --- | --- | --- |
| CN(C)c1ncnc2nc[nH]c12 [SKF-31736] | 28 | 8 | 29 | 0 | 23 | 0 | 14 | 0 | 0 | 0 |
| Cl.Cl.NC(CNC(=O)c1cc(Br)c(-c2ccnc3[nH]ccc23)s1)c1ccccc1 (centres unmarked) [GSK1322949] | 0 | 16 | 39 | 51 | 16 | 66 | 46 | 6 | 4 | 20 |
| Nc1ncnc2scc(-c3ccc(NC(=O)Cc4cc(F)ccc4F)cc3)c12.O=C(O)C(F)(F)F [SB-731254-M] | 17 | 18 | 46 | 27 | 27 | 23 | 18 | 11 | 5 | 28 |
| COc1ccc(C)c(Nc2ccnc(Nc3ccc(-c4cnc[nH]4)cc3)n2)c1.Cl [GW784041] | 0 | 0 | 0 | 0 | 0 | 12 | 0 | 71 | 28 | 70 |
| Cc1cc(-c2ccnc(Nc3cccc(C#N)c3)n2)cc(C)c1O [GSK1440913] | 0 | 0 | 0 | 28 | 29 | 6 | 55 | 15 | 0 | 21 |
| CN1CCN(Cc2ccc(NC(=O)Nc3ccc(N(C)c4ccnc(Nc5ccc(CS(C)(=O)=O)cc5)n4)cc3)cc2)CC1.Cl [GW827654] | 6 | 57 | 17 | 0 | 58 | 21 | 53 | 15 | 22 | 97.3 |
| Cc1ccc(-c2ccc3occ(-c4ccc(S(C)=O)cc4)c3c2)nn1 (centres unmarked) | 0 | 0 | 5 | 0 | 0 | 0 | 0 | 7 | 0 | 12 |
| N#CC1(c2cccc(C(=O)Nc3cccc(Oc4ccc5nc(NC(=O)C6CC6)sc5n4)c3)c2)CC1 | 11 | 10 | 0 | 0 | 0 | 0 | 0 | 0 | 31 | 39 |
| Cn1cc(-c2ccc3c(c2)CCN3C(=O)Cc2cc(F)cc(C(F)(F)F)c2)c2c(N)ncnc21 [GSK2635225] | 0 | 0 | 9 | 7 | 0 | 8 | 1 | 0 | 0 | 41 |
| O=C(O)C(F)(F)F.O=c1[nH]ccc2nc(N[C@@H]3CCNC3)nc(Nc3ccc4c(c3)S(=O)(=O)CC4)c12 [GSK2181306] | 97.8 | 59 | 92.7 | 90.1 | 91.7 | 98.6 | 97.2 | 73 | 18 | 99.7 |
| COc1cc(Nc2nccc(N3CCC(NS(=O)(=O)c4ccc(NC(C)=O)cc4)CC3)n2)cc(OC)c1OC [GSK1379825] | 0 | 3 | 0 | 14 | 15 | 0 | 9 | 61 | 0 | 48 |
| CCNC(=O)/C=C/c1n[nH]c2cc(Sc3ccccc3C(=O)NC)ccc12 | 17 | 24 | 18 | 0 | 0 | 46 | 0 | 55 | 44 | 23 |
| CC(C)(C)c1ccc(C(=O)Nc2cn3cc(-n4ccnc4)ccc3n2)cc1 | 29 | 0 | 8 | 0 | 11 | 60 | 2 | 10 | 9 | 6 |
| COc1cc(Nc2ccnc3cc(-c4ccncc4)ccc23)cc(OC)c1OC.Cl [GW494610] | 19 | 0 | 17 | 100 | 5 | 2 | 19 | 74 | 91.5 | 49 |
| Cl.O=C(Nc1ccc(Oc2ccc3[nH]c(NC(=O)c4ccco4)nc3c2)cc1)Nc1cc(C(F)(F)F)ccc1F [GW683134] | 0 | 13 | 45 | 3 | 14 | 0 | 0 | 0 | 0 | 83 |
| Cc1ccc(C)c(NC(=O)Nc2ccc(C)c(-c3ccc(C(=O)Nc4ccncc4)cc3)c2)c1 [GSK1398473] | 0 | 18 | 3 | 14 | 0 | 8 | 0 | 0 | 3 | 17 |
